High-throughput results deposited in PubChem by The Scripps Research Institute Molecular Screening Center.
The list is not random: actives were taken first. Their share in the collection is about 2.4%.
M1 ag: human M1 muscarinic receptor agonists, primary screen, Fluo-8 calcium fluorescence, CHO-K1 cells, HTS; CHO-K1 hM1, agonist mode; 0% DMSO, 100% acetylcholine EC100; activation, % at 3 µM; 360,000 tested, 0.33% active;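 active means activation above the run's mean compound activation plus 3 SD, cut at about 16% in these data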;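 further: peak over basal fluorescence ratio within a 140 s kinetic read after compound addition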
Target sequence (P11229 whole entry, looked up): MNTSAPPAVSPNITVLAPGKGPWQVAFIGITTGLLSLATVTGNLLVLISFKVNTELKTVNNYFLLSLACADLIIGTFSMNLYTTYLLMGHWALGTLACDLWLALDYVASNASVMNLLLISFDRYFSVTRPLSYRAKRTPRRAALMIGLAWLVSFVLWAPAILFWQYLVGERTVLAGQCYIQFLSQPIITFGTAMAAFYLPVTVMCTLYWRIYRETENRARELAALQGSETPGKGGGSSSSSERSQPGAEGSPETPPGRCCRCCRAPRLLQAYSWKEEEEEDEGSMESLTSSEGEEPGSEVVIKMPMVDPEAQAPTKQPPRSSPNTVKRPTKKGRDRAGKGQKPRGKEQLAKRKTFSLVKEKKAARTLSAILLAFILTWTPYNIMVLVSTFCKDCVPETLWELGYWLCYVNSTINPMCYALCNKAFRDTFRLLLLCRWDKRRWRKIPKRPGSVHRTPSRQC
CHO-K1 Ca antag: M1 antagonist counterscreen hit in parental CHO-K1 cells. ATP-induced calcium, Fluo-8 fluorescence. inhibition, % at 3 µM. 360,000 tested, 0.6% active;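 active means inhibition above a per-plate cutoff, the plate's mean sample inhibition plus 3 SD, cut at about 24% in these data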
CHRM1 antagonist: human M1 muscarinic receptor antagonists, primary screen, CHO-K1 cells, Fluo-8 calcium fluorescence, 1536-well. Muscarinic acetylcholine receptor M1 (Homo sapiens), P11229. CHO-K1 hM1, ACh EC80 antagonist. inhibition, % at 3 µM. 360,000 tested, 1.3% active. AID 588852, 2011;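 active means percent inhibition above its own plate's cutoff, namely the mean of that plate's compound wells plus 3 SD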;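 further: peak over basal fluorescence ratio during 140 s after agonist addition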
CHO-K1 Ca ag: counter-screen for M1 agonists: effect in parental CHO-K1 cells; Fluo-8 calcium fluorescence; scaled to maximal ATP response, vehicle zero; 360,000 tested, 0.48% active; activation, % at 3 µM; in the data active means activation above about 15%;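 further: untransfected CHO-K1 host cells lacking M1 receptor as counterscreen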
CHO-K1 Ca PAM: nonselective calcium activators in parental CHO-K1 cells, primary screen, counter-screen for M1 PAM project, cell-based, Fluo-8 calcium fluorescence, full deck, 1536-well; ATP EC20; 0% at ATP EC20, 100% at ATP max; activation, % at 3 µM; 360,000 tested, 0.02% active;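 active means activation above the run cutoff, the mean activation of all test compounds plus 3 SD, cut at about 40% in these data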;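 further: peak over basal fluorescence ratio in a 140 s read after ATP addition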
CHRM1 PAM: human M1 muscarinic receptor positive allosteric modulators, primary screen, CHO-K1 cells, Fluo-8 calcium fluorescence, 1536-well; Muscarinic acetylcholine receptor M1 (Homo sapiens), P11229; CHO-K1 hM1, ACh EC20; 0% = ACh EC20, 100% = maximal ACh; activation, % at 3 µM; 360,000 tested, 0.088% active; in the data active means activation above about 19%, passing the limit was not always enough
Hits are given with their value; n = inactive; x = not tested or not shown.

SMILES | M1 ag | CHO-K1 Ca antag | CHRM1 antagonist | CHO-K1 Ca ag | CHO-K1 Ca PAM | CHRM1 PAM
CC(C)c1nc(SCC(=O)Nc2c[nH]c(=O)[nH]c2=O)c2cnn(-c3ccccc3)c2n1 | n | 40.5 | n | n | n | n
CC1=C(C)CC(C(=O)NC2CCN(C(C)C)CC2)C(C(=O)O)C1 (stereo not drawn) | n | n | 50 | n | n | n
C[C@]12c3[nH]c4ccccc4c3CCN1C(=O)C(CC(=O)NCCN1CCOCC1)C[C@@H]2C(=O)N1CCCCC1 (stereo partly drawn) | n | n | n | n | n | n
Cc1c2cnn(-c3ccccc3)c(=O)c2c(C)n1CCCC(=O)N1CCN(C2CCCCC2)CC1 | 38 | n | n | n | n | n
O=C(Cc1ccccc1)NC(C(=O)O)C(O)c1ccc([N+](=O)[O-])cc1 (stereo not drawn) | n | n | n | n | n | n
O=C(NCc1ccccn1)C1CCCN(S(=O)(=O)c2ccc(Br)cc2)C1 (stereo not drawn) | n | 23.8 | n | n | n | n
CC(C(=O)N(C)Cc1cccc(F)c1)N1CCN(S(=O)(=O)c2ccc3c(c2)OCCCO3)CC1 (stereo not drawn) | n | n | n | n | n | n
CC(Oc1ccc(C(C)(C)C)cc1)c1ccnc2nc(/N=C/N(C)C)nn12 (stereo not drawn) | n | n | 54 | n | n | n
Cc1cc(C)c(OCC(=O)NCC(c2ccco2)N2CCCCC2)c(C)c1 (stereo not drawn) | n | n | n | n | n | n
COc1ccc(CN(C)CC(=O)NC2CCCc3ccccc32)cc1OC (stereo not drawn) | n | n | n | n | n | n
c1ccc(N2CCN(Cc3ccc4c(c3)OCO4)CC2)nc1 | n | n | n | n | n | n
COc1ccc(C2c3[nH]c4ccccc4c3CCN2C(=O)c2cn3ccccc3n2)c(F)c1 (stereo not drawn) | n | 27 | n | n | n | n
CCC1CCCCN1CCCNC(=O)C1CCC(CNS(=O)(=O)c2c(C)cc(C)cc2C)CC1 (stereo not drawn) | n | 24 | 63 | n | n | n
Cc1cc(C)c2c(=O)[nH]c(SCC(=O)N3CCCCC3)nc2n1 | n | n | n | n | n | n
COc1cc(CNCCNC(=O)c2nonc2N)ccc1OCc1ccc(Cl)cc1 | n | n | n | 17.0 | n | n
C(=C\c1ccccc1)/CN1CCN(C(c2cccc3ccccc23)c2nnnn2C2CCCC2)CC1 (stereo not drawn) | n | n | 95 | n | n | n
CC(=O)N1CCN(Cc2nc(C(c3ccccc3)c3ccccc3)no2)CC1 | n | n | n | n | n | n
O=C(Nc1cccc(S(=O)(=O)N2CCOCC2)c1)c1cc(S(=O)(=O)N2CCOCC2)c(Cl)cc1Cl | n | n | 36 | n | n | n
Cc1nn(C)c2nc(-c3cccs3)cc(C(F)(F)F)c12 | n | n | n | n | n | n
CCc1ccc(NS(=O)(=O)c2c(C)noc2C)cc1 | n | n | 39.9 | n | n | n
CC1C2NC(=O)N(Cc3ccccc3)C1(C)Oc1ccccc12 (stereo not drawn) | n | n | n | n | n | n
CN(C)Cc1ncccc1Oc1nc2cc(-c3cccc(Cl)c3)sc2c(=O)n1C | n | n | n | n | n | n
CCN(CC)C(=O)C1=C(C)N(Cc2ccccc2)C(=O)C(CC(=O)NCc2cccs2)C1 (stereo not drawn) | n | n | n | n | n | n
CN1CCN(C(=O)N(c2ccccc2)c2ccccc2)CC1 | n | n | n | n | n | n
CC(=O)c1ccc(N2CCN(C3CCC(C(C)(C)C)CC3)CC2)cc1 (stereo not drawn) | n | n | 39 | n | n | n
SMILES | M1 ag | CHO-K1 Ca antag | CHRM1 antagonist | CHO-K1 Ca ag | CHO-K1 Ca PAM | CHRM1 PAM
CCOC(=O)C(=CNNc1ccccc1)C(=O)OCC | n | n | n | n | n | n
Cc1ccccc1CCNC(=O)Cn1ccc2cc(S(=O)(=O)N3CCCC3)ccc21 | n | n | n | n | n | n
Cn1c(SCC(=O)NC2CCCc3ccccc32)nnc1C1CC1 (stereo not drawn) | n | n | n | n | n | n
Cc1ccc(NC(=O)COC(=O)Cc2ccc(Br)cc2)cc1S(=O)(=O)N1CCOCC1 | n | n | 35 | n | n | n
Cc1ccc(Cn2c(CN(C)Cc3ccccc3)nc3c2c(=O)n(C)c(=O)n3C)cc1 | 16.4 | n | n | n | n | n
Cc1cc(N2CCCC2)ccc1/C=C1\NC(=S)N(C)C1=O | 23 | n | n | 17 | n | n
CCOC(=O)N1CCC(N2CCN(CCC(C)C)C(CCO)C2)CC1 (stereo not drawn) | n | n | 41 | n | n | n
Cc1ccc(N2C(=O)C3N=NN(CC(=O)N4N=C(c5ccccc5)CC4c4ccccc4)C3C2=O)cc1 (stereo not drawn) | n | 24 | n | n | n | n
O=C(O)CCC(=O)N1CCc2cc(S(=O)(=O)NCCc3ccc(Cl)cc3)ccc21 | n | n | n | n | n | n
O=C(/C=C/[C@H]1O[C@@H](n2cnc3c(NC(=O)c4ccccc4)ncnc32)[C@H](O)[C@@H]1O)NCc1cccc2ccccc12 | n | n | n | n | n | n
OC(C#CCCN1CCCCC1)(c1ccccc1)C1CCCCC1 (stereo not drawn) | n | n | 97 | n | n | n
O=C(Nc1nnc(SCc2ccccc2F)s1)C1=COCCO1 | n | n | n | 17 | n | n
CC(CN1CCOCC1)OC(=O)C(C)(c1ccccc1)c1ccccc1 (stereo not drawn) | n | n | n | n | n | n
COc1ccc(S(=O)(=O)Nc2cc3c4c(c2)C(C)C(=O)N4CCC3)cc1OC (stereo not drawn) | n | n | n | n | n | n
COc1cc(OC)cc(C(=O)N2CCN(c3ccc(N4CCOCC4)nn3)CC2)c1 | n | n | n | n | n | n
Cc1noc(C(=O)Nc2ccc(F)c(Cl)c2)c1Cl | n | n | 82.8 | n | n | n
CC(NC(=O)c1ccc(Cl)c(S(=O)(=O)N2CCCCCC2)c1)c1cccnc1 (stereo not drawn) | n | n | 37.1 | n | n | n
CCn1c(C)cs/c1=N\C(=S)Nc1ccccc1C | n | 24 | n | n | n | n
COc1ccc(Nc2c3c(nc4ccccc24)CCC3)cc1 | n | n | n | n | n | n
Fc1ccc(NC(=S)NCCc2ccc(Cl)cc2)cc1 | n | n | n | n | n | n
CCc1noc(C)c1C(=O)Nc1nc(-c2ccc(OC)cc2)cs1 | n | n | 36.6 | n | n | n
C[C@@H]1CN([C@@H](C)CO)C(=O)CCCn2cc(nn2)CO[C@H]1CN(C)S(=O)(=O)c1ccc2c(c1)OCCCO2 | n | n | n | n | n | n
Cc1nc(CNS(=O)(=O)c2ccc(F)cc2)cs1 | n | n | n | n | n | n
